This is part of a sample that, as a whole, favours compounds with a hit. Of some 83,000 tested, about 20% had one in any assay.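 Negative percent growth values reflect cell death: -40 means 40% of the cells present at the start died, and -100 means all died.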 Unmarked numbers belong to inactive results. The source made the active and inactive calls. How the source made its calls: active means growth percent below 10; inactive means the rest.

The experiment concerns MDA-MB-468 breast. Briefly: NCI-60 one-dose screen, 48 h (100 = growth as untreated, 0 = no growth, -100 = all killed). The following applies: 10 µM unless noted.
With `O=[N+]([O-])c1ccc(N/N=C\c2cc(Cl)ccc2O)nc1`, the growth was -2.47% (active). As for `CN1CCN(c2ccc(Nc3nc(NCCCNS(=O)(=O)c4cccc(F)c4)c4sccc4n3)cc2)CC1`, the figure is -5.96% (active); as for `Cc1ccc(S(=O)(=O)c2nc(-c3ccccc3)oc2S(C)=O)cc1` (centres undefined), -59% (active). Then `O=C1/C(=C/c2ccc(F)cc2)C=C(c2ccccc2)N1CCc1ccccc1`, with 72.9%. For the compound `N#Cc1c(-c2ccc(Br)cc2)nc2c(N=Nc3ccc(S(N)(=O)=O)cc3)c(N)nn2c1N`, the growth is 23.6%.

As for `COc1ccc(NC(=O)Nc2ccc(-c3cccnc3)cc2N2CCC(CO)CC2)cc1`, the growth is 42.5%. On to `CNC(=S)NC(C)(C)C`, for which the growth is 111%. As for `CSc1nc(N)c2c(n1)N(C)C=NS2(=O)=O`, the figure is 107%. Then `Fc1cnccc1C1CC(c2ccc(N3CCNCC3)cc2)=NN1` (centres undefined), with 114%.

Turning to `COc1ccc2occ(C3=C(c4c[nH]c5ccccc45)C(=O)NC3=O)c2c1`, the growth is -2.93% (active). As to `Cc1ccc(Nc2nc(SC(C)C)nc(-c3ccccc3)c2C#N)cc1`, the growth is 96.7%. As for `O=C1/C(=C\c2cn(Cc3ccccc3)c3ccc(Br)cc23)c2ccccc2N1c1c(Cl)cccc1Cl`, the figure is 84.1%. Then `C#CCN1C(=O)/C(=c2\sc3n(c2=O)C2C(NN=3)N(CC)C(=O)N2CC)c2ccccc21` (centres undefined), with -26.9% (active). Then `Nc1[nH]nc(Nc2ccccc2)c1-c1nc2ccccc2s1`, with 17.5%; and `CCC1CCc2nc3sc(C(=O)Nc4cccc(F)c4)c(N)c3cc2C1` (centres undefined), with 23.4%; and `O=[N+]([O-])c1cccc2nsnc12`, with 93.1%. For the compound `C=C(Cl)C(=NC(C)(C)C)Nc1ccccc1C`, the growth is 39.2%.

On to `Cc1ncc(C(=O)Nc2ccc(CN3CCN(C)CC3)c(C(F)(F)F)c2)cc1C#Cc1cnc(N)c2cnccc12`, for which the growth was -6.82% (active). Then `O=S(=O)(NCCNc1cc(-c2cn(-c3ccccc3)nc2-c2cccc(O)c2)ccn1)c1ccc(F)cc1`, with -22.4% (active); and `CCC(=O)N1C/C(=C/c2ccc(Br)cc2)C(=O)/C(=C/c2ccc(Br)cc2)C1`, with -91.5% (active). In the case of `C#Cc1nc(C2=C(C)/C(=N/OCc3ccccc3)CC2)cs1`, the growth was 54.5%. As for `COc1ccc2c(c1)C=CC(C#N)N2C(=O)c1ccccc1` (centres undefined), the figure is 13.1%; as for `CCN(CC)c1ccc2nc3c4ccccc4c(=O)cc-3n(-c3ccccc3)c2c1`, -17.5% (active); as for `CN(Cc1cc(Br)cc(Br)c1O)Cc1cc(Br)cc(Br)c1O`, -1.21% (active). Then `Cc1nc2sc(C(=O)Nc3ccccc3)c(N)c2cc1C(C)O` (centres undefined), with 28.6%; and `CC(=O)OC[C@]12CC[C@@H]([C@@H](C)c3nnc(-c4ccncc4)o3)[C@@H]1[C@H]1CC[C@@H]3[C@@]4(C)CC[C@H](OC(C)=O)C(C)(C)[C@@H]4CC[C@@]3(C)[C@]1(C)CC2`, with 59%. As for `[2H]c1nc(Nc2ncc3cc(C(=O)N(C)C)n(C4CCCC4)c3n2)c([2H])c([2H])c1N1C([2H])([2H])C([2H])([2H])NC([2H])([2H])C1([2H])[2H]`, the figure is 89%; as for `O=C(N/N=C/c1cccc(O)c1)c1ccccc1Nc1cccc(C(F)(F)F)c1`, 27%; as for `CCCC/C=N/NC(=S)NCc1ccccc1`, 93%. With `CCOC(=O)/C(=C\c1ccc2ccccc2c1)P(=O)(OCC)OCC`, the growth is -13.1% (active). Then `CC(O)Cn1cnc2c1c(=O)n(C)c(=O)n2C` (centres undefined), with 78.5%; and `NC1(c2ccc(-c3nc4ccn5c(=O)[nH]nc5c4cc3-c3ccccc3)cc2)CCC1`, with -32.4% (active). As for `Nc1ccc(F)c(Cl)c1F`, the figure is 92.5%.

Regarding `COc1ccc(C(=S)c2cc(OC)c(OC)c(OC)c2)cc1OC(=O)CCl`, the growth is 47.5%. As for `COC(=O)[C@@]1(C)CC[C@]2(C)CC[C@]3(C)C4=CC=C5C(=CC(=O)C(O)=C5C)[C@]4(C)[C@@H](O)C[C@@]3(C)[C@@H]2C1`, the figure is 10.1%. Then `CCCCN(CCC)CCCCCCCCCCN1CCCc2ccccc21`, with 65.6%. As for `CCC(=O)Oc1ccc2ccccc2c1`, the figure is 96.8%; as for `O=C(O)c1ccc(P(=O)(O)O)c([N+](=O)[O-])c1`, 98.4%.

For the compound `CC(C)c1ccc(C(=O)OCCCl)cc1`, the growth was 111%.
